Results from PubChem BioAssay (Tox21).
Inconclusive results are not listed. Entries that show only a call come without a potency. The source made the active and inactive calls. Unless noted, calls follow the shape of the full dose curve.

Key:
[1] = Nuclear factor erythroid 2-related factor 2/antioxidant responsive element (Nrf2/ARE) small molecule agonists: qHTS cell viability counter screen in human keratinocytes (AID 1919968; active = well fitted curve in the direction sought with a large enough effect in the repeat runs; an effect the other way counts as inactive or inconclusive; also: nearly all actives have a fitted effect of over 55% in size)
Procedure, shortened: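 HaCaT ARE reporter line, 1,500 cells/well; 5 h settle, 37 C/5% CO2; cpd in DMSO pinned; 23 h exposure; CellTiter-Fluor, 1 h; fluorescence.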

[2] = Nuclear factor erythroid 2-related factor 2/antioxidant responsive element (Nrf2/ARE) small molecule agonists: luciferase reporter gene qHTS assay in human keratinocytes (AID 1919969); also: nearly all actives have a fitted effect of over 35% in size; also: potency is read from the fitted curve at half-maximal effect
[3] = biological target: Gonadotropin-releasing hormone receptor (Homo sapiens) (UniProt P30968); experiment: Human gonadotropin-releasing hormone receptor (GnRHR) small molecule agonists, calcium flux assay in GnRHR-HEK293 cells (AID 1920063); also: nearly all actives have a fitted effect of over 35% in size
Gonadotropin-releasing hormone receptor (Homo sapiens), sequence (P30968 whole entry, looked up): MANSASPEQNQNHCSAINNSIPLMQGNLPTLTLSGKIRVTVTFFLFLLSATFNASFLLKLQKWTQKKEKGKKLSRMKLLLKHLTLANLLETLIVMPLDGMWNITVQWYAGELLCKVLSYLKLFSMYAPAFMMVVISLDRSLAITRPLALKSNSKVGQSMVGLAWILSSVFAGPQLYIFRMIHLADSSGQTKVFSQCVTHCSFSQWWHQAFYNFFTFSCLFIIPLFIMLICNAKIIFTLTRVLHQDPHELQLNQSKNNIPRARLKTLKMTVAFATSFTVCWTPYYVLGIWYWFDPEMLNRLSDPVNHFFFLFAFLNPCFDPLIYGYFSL
Procedure, shortened: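 GnRHR-HEK293, 1500 cells/well, 18 h 37 C/5% CO2; Ca dye 1 h 37 C; cpd pinned (DMSO), agonist mode; kinetic FL 480/540, 3 min, 1 s reads; 15 conc, n=3.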

[4] = biological target: KiSS-1 receptor (Homo sapiens) (UniProt Q969F8); experiment: Human kisspeptin (KISS1R) small molecule agonists, calcium flux assay in KISS1R-HEK293 cells (AID 1920064; active = well fitted curve in the direction sought with a large enough effect in the repeat runs; an effect the other way counts as inactive or inconclusive)
KiSS-1 receptor (Homo sapiens), sequence (Q969F8 whole entry, looked up): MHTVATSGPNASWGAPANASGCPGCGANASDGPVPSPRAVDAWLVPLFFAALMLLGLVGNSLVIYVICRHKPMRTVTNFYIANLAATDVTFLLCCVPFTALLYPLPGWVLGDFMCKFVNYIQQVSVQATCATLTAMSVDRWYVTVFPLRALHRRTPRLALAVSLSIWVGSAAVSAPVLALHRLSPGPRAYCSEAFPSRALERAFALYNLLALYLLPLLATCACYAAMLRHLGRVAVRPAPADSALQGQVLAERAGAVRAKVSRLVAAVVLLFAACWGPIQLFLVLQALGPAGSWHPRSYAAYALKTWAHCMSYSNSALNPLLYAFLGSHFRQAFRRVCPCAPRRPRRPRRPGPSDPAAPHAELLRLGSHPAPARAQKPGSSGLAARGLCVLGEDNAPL
Procedure, shortened: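 Stable human KISS1R HEK293 line; 18 h plating, 37 C/5% CO2; calcium dye 1 h 37 C; compound pin transfer; kinetic fluorescence Ex/Em 480/540, 3 min.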

[5] = G protein-coupled receptor (GPCR) small molecule agonists, calcium flux assay: HEK293 wild type cell line counter screen (AID 1920065)
Procedure, shortened: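 Kinetic fluorescence at Ex/Em 480/540, recorded every second over 3 min, served as the read-out after compound addition. Each compound was tested at 15 concentrations in triplicate on cells pre-loaded with calcium dye for 1 h.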

[6] = p53 small molecule agonists, cell-based qHTS assay with human liver microsomes (AID 1963577)
Procedure, shortened: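 Fluorescence of the beta-lactamase reporter in p53RE-bla cells, detected with LiveBLAzer substrate (2 h, room temperature, dark), served as the read-out after 16 h compound exposure at 37 C with human liver microsomes and NADPH, each 0.5 mg/mL final.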

[7] = p53 small molecule agonists, cell-based qHTS assay with rat liver microsomes (AID 1963578)
Procedure, shortened: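 Cells carrying a p53 response element–beta-lactamase reporter were plated and rested 5 h, then dosed with compound in DMSO plus rat liver microsomes and NADPH, each at 0.5 mg/mL final. After 16 h at 37 C, LiveBLAzer substrate was added for 2 h.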

[8] = p53 small molecule agonists, cell-based qHTS assay with human liver microsomes: qHTS cell viability counter screen (AID 1963579); also: nearly all actives have a fitted effect of over 45% in size
Procedure, shortened: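 Cytotoxicity counter screen: p53RE-bla, 4,000 cells/well; 5 h settle, 37 C/5% CO2; cpd + HLM 0.5 mg/mL + NADPH 0.5 mg/mL (final); 16 h, 37 C; CellTiter-Glo, 30 min RT, luminescence.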

[9] = p53 small molecule agonists, cell-based qHTS assay: qHTS cell viability counter screen (AID 1963581); also: nearly all actives have a fitted effect of over 45% in size
Procedure, shortened: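 HCT-116 p53RE-bla cells, 4,000/well, plated 5 h before compound pin transfer; 16 h at 37 C; bla substrate 2 h RT; then CellTiter-Glo, 30 min RT, luminescence.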

[10] = p53 small molecule agonists, cell-based qHTS assay (AID 1963582; active = well fitted activation curve with a large enough effect in the signal ratio in the repeat runs, not every such curve was filed as active; the % refers to the signal ratio; also: potency is read from the fitted curve at half-maximal effect)
Procedure, shortened: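 Reporter line: p53RE-bla. Pre-incubation 5 h, 37 C, 5% CO2; compound (DMSO, pin tool) 16 h, 37 C; B/G FRET substrate 2 h RT; fluorescence intensity read.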

[11] = biological target: 5-hydroxytryptamine receptor 2A (Homo sapiens) (UniProt P28223); experiment: 5-hydroxytryptamine receptor 2A (HTR2A) small molecule antagonists, cell-based qHTS assay (AID 1963586); also: nearly all actives have a fitted effect of over 45% in size
5-hydroxytryptamine receptor 2A (Homo sapiens), sequence (P28223 whole entry, looked up): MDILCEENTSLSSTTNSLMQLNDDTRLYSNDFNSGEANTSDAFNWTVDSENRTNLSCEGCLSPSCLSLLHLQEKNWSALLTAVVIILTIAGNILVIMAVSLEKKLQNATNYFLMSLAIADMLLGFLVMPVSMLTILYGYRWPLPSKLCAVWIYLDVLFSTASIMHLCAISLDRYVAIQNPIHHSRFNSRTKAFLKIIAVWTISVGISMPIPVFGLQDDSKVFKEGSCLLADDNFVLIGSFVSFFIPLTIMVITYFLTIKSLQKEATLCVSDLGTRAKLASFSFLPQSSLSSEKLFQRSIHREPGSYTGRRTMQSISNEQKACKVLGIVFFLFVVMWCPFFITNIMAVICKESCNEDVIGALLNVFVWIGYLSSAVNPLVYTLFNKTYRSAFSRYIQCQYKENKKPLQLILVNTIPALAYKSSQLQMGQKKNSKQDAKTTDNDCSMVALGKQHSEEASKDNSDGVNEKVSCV
Procedure, shortened: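 Antagonist-mode intracellular calcium assay: DOI (4 nM) added after 5 min compound pre-incubation at room temperature to dye-loaded HTR2A-CHO cells. Fluorescence followed for 3 min, sampled every second.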

[12] = biological target: 5-hydroxytryptamine receptor 2A (Homo sapiens) (UniProt P28223); experiment: 5-hydroxytryptamine receptor 2A (HTR2A) small molecule agonists, cell-based qHTS assay (AID 1963587); also: nearly all actives have a fitted effect of over 30% in size
Procedure, shortened: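 CHO cells stably expressing human HTR2A, plated 18 h, loaded with calcium dye 1 h at 37 C. Agonist mode: compounds added and intracellular calcium fluorescence recorded kinetically for 2 min at 1 sec intervals.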

[13] = biological target: Muscarinic acetylcholine receptor M1 (Homo sapiens) (UniProt P11229); experiment: Cholinergic receptor muscarinic 1 (CHRM1) small molecule antagonists, cell-based qHTS assay (AID 1963588); also: nearly all actives have a fitted effect of over 40% in size
Muscarinic acetylcholine receptor M1 (Homo sapiens), sequence (P11229 whole entry, looked up): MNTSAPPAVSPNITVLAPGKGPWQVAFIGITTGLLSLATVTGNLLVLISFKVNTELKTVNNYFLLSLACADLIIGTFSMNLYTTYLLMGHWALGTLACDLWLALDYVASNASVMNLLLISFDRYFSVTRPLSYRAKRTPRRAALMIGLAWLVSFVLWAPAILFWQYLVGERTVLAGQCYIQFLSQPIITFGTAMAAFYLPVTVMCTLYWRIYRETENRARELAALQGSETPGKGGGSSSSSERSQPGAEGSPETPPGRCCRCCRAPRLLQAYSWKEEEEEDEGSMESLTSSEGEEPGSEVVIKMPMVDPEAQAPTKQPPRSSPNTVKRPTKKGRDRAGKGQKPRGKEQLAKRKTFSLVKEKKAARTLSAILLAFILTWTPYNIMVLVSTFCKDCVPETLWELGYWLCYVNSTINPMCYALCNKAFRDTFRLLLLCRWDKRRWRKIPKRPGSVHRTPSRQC
Procedure, shortened: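 CHRM1-CHO calcium-flux assay, antagonist mode. Cells were seeded 18 h, dye-loaded 1 h at 37 C and given compound for 5 min at RT, then acetylcholine was added at 50nM. FDSS fluorescence was read 3 min; 15 concentrations, three runs.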

[14] = cAMP Responsive Elements (CRE) small molecule agonists, cell-based qHTS assay (AID 1963590)
Procedure, shortened: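 HEK 293T CRE-bla, 2,000 cells/well, 18 h preincubation 37 C/5% CO2; cpds (DMSO) pinned, 3 h; LiveBLAzer B/G FRET substrate, 2 h RT.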

[15] = cAMP Responsive Elements (CRE) small molecule antagonists, cell-based qHTS assay (AID 1963591; active = well fitted inhibition curve with a large enough effect in the signal ratio in the repeat runs, not every such curve was filed as active; the % refers to the signal ratio)
Procedure, shortened: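 Beta-lactamase reporter read by FRET substrate (LiveBLAzer B/G) after 2 h at room temperature. CRE-bla HEK293T cells had received compound plus 0.25 uM (final) NKH477 for 3 h at 37 °C.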

[16] = biological target: Beta-2 adrenergic receptor (Homo sapiens) (UniProt P07550); experiment: Adrenergic beta2 receptor (ADRB2) small molecule antagonists, cell-based qHTS assay (AID 1963592); also: series mostly up to about 92 µM; nearly all actives have a fitted effect of over 50% in size
Beta-2 adrenergic receptor (Homo sapiens), sequence (P07550 whole entry, looked up): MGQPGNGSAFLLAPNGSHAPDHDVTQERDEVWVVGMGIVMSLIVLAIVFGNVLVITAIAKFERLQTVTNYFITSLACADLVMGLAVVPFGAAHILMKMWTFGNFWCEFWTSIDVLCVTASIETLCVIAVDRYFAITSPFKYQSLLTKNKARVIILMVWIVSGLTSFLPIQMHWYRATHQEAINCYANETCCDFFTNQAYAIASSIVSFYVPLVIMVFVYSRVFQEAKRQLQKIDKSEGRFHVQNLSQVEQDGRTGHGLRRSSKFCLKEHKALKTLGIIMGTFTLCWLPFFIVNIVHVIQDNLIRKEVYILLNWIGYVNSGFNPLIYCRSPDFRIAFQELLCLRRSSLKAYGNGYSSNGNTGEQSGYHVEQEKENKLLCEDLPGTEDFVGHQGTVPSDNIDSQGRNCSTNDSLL
Procedure, shortened: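 Cells (CHO, stable ADRB2 overexpression) incubated 18-20hr at 37C; compounds added from DMSO; agonist mix (1nM isoproterenol, 100uM IBMX, 25uM Ro-20-1724) added; 0.5hr RT; d2-cAMP and anti-cAMP-cryptate added; 1hr RT; 665/615 nm read.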

[17] = biological target: D(2) dopamine receptor (Homo sapiens) (UniProt P14416); experiment: Dopamine D2 receptor (DRD2) small molecule agonists, cell-based qHTS assay (AID 1963594); also: nearly all actives have a fitted effect of over 35% in size
D(2) dopamine receptor (Homo sapiens), sequence (P14416 whole entry, looked up): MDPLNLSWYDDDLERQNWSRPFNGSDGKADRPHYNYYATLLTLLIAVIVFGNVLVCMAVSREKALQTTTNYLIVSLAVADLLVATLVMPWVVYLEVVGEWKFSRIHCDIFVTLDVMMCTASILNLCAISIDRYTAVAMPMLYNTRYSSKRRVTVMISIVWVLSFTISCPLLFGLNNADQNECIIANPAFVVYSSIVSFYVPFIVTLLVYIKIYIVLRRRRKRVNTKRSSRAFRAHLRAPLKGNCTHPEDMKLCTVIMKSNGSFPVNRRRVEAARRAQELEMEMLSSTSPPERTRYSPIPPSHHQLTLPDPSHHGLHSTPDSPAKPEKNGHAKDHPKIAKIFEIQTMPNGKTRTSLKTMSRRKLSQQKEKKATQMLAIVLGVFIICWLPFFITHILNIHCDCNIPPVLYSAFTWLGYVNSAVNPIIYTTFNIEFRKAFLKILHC
Procedure, shortened: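 HEK293 cells stably expressing human DRD2, pre-treated with PDE inhibitor Ro20-1724 (0.1 mM final) and compound 10 min at room temperature, then stimulated with NKH477 (200nM […]) for 30 min. cAMP read by HTRF (665/620 nm).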

[18] = biological target: D(2) dopamine receptor (Homo sapiens) (UniProt P14416); experiment: Dopamine D2 receptor (DRD2) small molecule antagonists, cell-based qHTS assay (AID 1963595; active = well fitted inhibition curve with a large enough effect in the signal ratio in the repeat runs, with a control signal flat; the % refers to the signal ratio; also: potency is read from the fitted curve at half-maximal effect)
Procedure, shortened: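 HEK293 cells stably expressing DRD2 were preincubated with 0.1 mM Ro20-1724, then with compound for 10 min at room temperature. Cells were stimulated with 200 nM NKH477 plus 12 nM quinpirole for 30 min, and cAMP was read by HTRF.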

[19] = p53 small molecule agonists, cell-based qHTS assay with rat liver microsomes: qHTS cell viability counter screen (AID 1963580); also: nearly all actives have a fitted effect of over 45% in size
Procedure, shortened: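 p53RE-bla HCT-116 cells were exposed 16 h at 37 C to compounds with rat liver microsomes (0.5 mg/mL) and NADPH (0.5 mg/mL). Viability was measured in the same wells as ATP content by CellTiter-Glo luminescence.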

[20] = biological target: Muscarinic acetylcholine receptor M1 (Homo sapiens) (UniProt P11229); experiment: Cholinergic receptor muscarinic 1 (CHRM1) small molecule agonists, cell-based qHTS assay (AID 1963589); also: nearly all actives have a fitted effect of over 35% in size
Procedure, shortened: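 Human M1 in stable CHO line; 18 h plating, 1 h dye load 37 C; cpd added (agonist mode); Ca2+ fluorescence kinetic read, 1 s intervals; 15 conc, 3 runs.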

| Compound | Potency [1] | Potency [2] | Potency [3] | Potency [4] | Potency [5] | Potency [6] | Potency [7] | Potency [8] | Potency [9] | Potency [10] | Potency [11] | Potency [12] | Potency [13] | Potency [14] | Potency [15] | Potency [16] | Potency [17] | Potency [18] | Potency [19] | Potency [20] |
| --- | --- | --- | --- | --- | --- | --- | --- | --- | --- | --- | --- | --- | --- | --- | --- | --- | --- | --- | --- | --- |
| O=C(O)[C@H](O)[C@@H](O)[C@H](O[C@@H]1O[C@H](CO)[C@H](O)[C@H](O)[C@H]1O)[C@H](O)CO | inactive | inactive | inactive | inactive | inactive | inactive | inactive | inactive | inactive | inactive | inactive | inactive | inactive | inactive | inactive | inactive | inactive | inactive |  |  |
| c1ccc2c(c1)CCC2 | inactive | 13.7 µM (active) | inactive | inactive | inactive | inactive | inactive |  | inactive | inactive | inactive | inactive | inactive | inactive | inactive | inactive | inactive | inactive | inactive | inactive |
| Cc1ccc(S(N)(=O)=O)cc1 | inactive | inactive | inactive | inactive | inactive | inactive | inactive | inactive | inactive | inactive | inactive | inactive | inactive | inactive |  | inactive | inactive | inactive |  | inactive |
| CC(C)(C)c1n[nH]c(=O)n(N)c1=O | inactive | inactive | inactive | inactive | inactive | inactive | inactive |  | inactive | inactive | inactive | inactive | inactive | inactive | inactive | inactive | inactive | inactive | inactive | inactive |
| C[C@H]1C[C@H](O)c2ccsc2S1(=O)=O | inactive | inactive | inactive | inactive | inactive | inactive | inactive | inactive | inactive | inactive |  | inactive | inactive | inactive | inactive | inactive | inactive | inactive |  | inactive |
| Cc1ccccc1S(=O)(=O)O | inactive | inactive | inactive | inactive | inactive | inactive | inactive | inactive | inactive |  | inactive | inactive | inactive | inactive |  | inactive | inactive | inactive |  | inactive |
| O=C(O)/C=C/c1ccccc1 | inactive | inactive | inactive | inactive | inactive | inactive | inactive |  | inactive | inactive | inactive | inactive | inactive | inactive | inactive | inactive | inactive | inactive | inactive | inactive |
| NS(=O)(=O)c1cc2c(cc1Cl)NC(CC1CCCC1)NS2(=O)=O (stereo not drawn) | inactive | inactive | inactive | inactive | inactive | inactive | inactive |  | inactive | inactive | inactive | inactive | inactive | inactive | inactive | inactive | inactive |  | inactive | inactive |
| O=C1CCCCCCCCCCCCCCCO1 | inactive | inactive | inactive | inactive | inactive | inactive | inactive |  |  | inactive | inactive | inactive | inactive | inactive | inactive | inactive | inactive |  | inactive | inactive |
| CC(C)(C)C(=O)OCOP(=O)(COCCn1cnc2c(N)ncnc21)OCOC(=O)C(C)(C)C | inactive | inactive | inactive | inactive | inactive | inactive | inactive |  | inactive | 7.93 µM (active) | inactive | inactive | inactive | inactive | inactive | inactive | inactive | 13.3 µM (active) | inactive | inactive |
| F[Si-2](F)(F)(F)(F)F | inactive | inactive | inactive | inactive | inactive | inactive | inactive |  |  | inactive | inactive | inactive | inactive | inactive | inactive | inactive | inactive |  | inactive | inactive |
| O=C(O)c1ccc(OCCCOc2ccc(C(=O)O)cc2)cc1 | inactive | inactive | inactive | inactive | inactive | inactive |  | inactive | inactive | inactive | inactive | inactive | inactive | inactive | inactive | inactive | inactive | inactive | inactive | inactive |
| Cc1ccc(C(=O)O)cc1 | inactive | inactive | inactive | inactive | inactive | inactive | inactive |  | inactive |  | inactive | inactive | inactive | inactive | inactive | inactive | inactive | inactive | inactive | inactive |
| COC(OC)OC | inactive | inactive | inactive | inactive | inactive | inactive | inactive |  | inactive | inactive | inactive | inactive | inactive | inactive | inactive | inactive | inactive | inactive | inactive | inactive |
| CN(CC1(C)CCCO1)S(=O)(=O)c1ccc(Cl)c(S(N)(=O)=O)c1 (stereo not drawn) | inactive | inactive | inactive | inactive | inactive | inactive | inactive |  | inactive | inactive | inactive | inactive | inactive | inactive | inactive | inactive | inactive |  | inactive | inactive |
